The nature of assay [1]: NCI Yeast Anticancer Drug Screen. Data for the rad50 strain (AID 155).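 Further: 0% = growth of vehicle-only cultures of the same strain.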 The settings on record: S. cerevisiae rad50 strain growth inhibition, stronger effect = higher value; at 50.0 µM unless noted. A digest of the protocol:
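Genetically altered yeast (DNA repair pathway); compound treatment; growth inhibition vs vehicle ctrl.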

The nature of assay [2]: NCI Yeast Anticancer Drug Screen. Data for the mec2-1 strain (AID 157). The settings on record: S. cerevisiae mec2-1 strain, stronger effect = higher value; at 50.0 µM unless noted. A digest of the protocol:
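Cells of the genetically defined mec2-1 yeast strain are incubated with test compound. Inhibition of growth is calculated against vehicle-treated controls.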

Assay [3] can be described thus: NCI Yeast Anticancer Drug Screen. Data for the sgs1 mgt1 strain (AID 161).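 Further: 0% = growth of cultures given vehicle only.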 The settings on record: S. cerevisiae sgs1 mgt1 strain, stronger effect = higher value; at 50.0 µM unless noted. A digest of the protocol:
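Inhibition of yeast growth, normalised to vehicle-treated controls, is reported for a strain bearing genetic alterations in DNA damage repair.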

A short description of assay [4]: NCI Yeast Anticancer Drug Screen. Data for the cln2 rad14 strain (AID 165).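 Further: 0% = growth equal to vehicle treated cultures.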 The settings on record: S. cerevisiae cln2 rad14 strain, stronger effect = higher value; at 50.0 µM unless noted. A digest of the protocol:
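The screen exposed genetically defined yeast (cln2 rad14) to test compounds and scored growth inhibition relative to vehicle-treated controls.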

The nature of assay [5]: NCI Yeast Anticancer Drug Screen. Data for the bub3 strain (AID 167). The settings on record: S. cerevisiae bub3 mutant strain, stronger effect = higher value; at 50.0 µM unless noted. The method in brief: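 Yeast carrying a defined mutation is treated with each compound, and growth is compared with that of vehicle-exposed cells to give inhibition.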
Assay [6] is described as follows: NCI Yeast Anticancer Drug Screen. Data for the mlh1 rad18 strain (AID 175). The settings on record: S. cerevisiae mlh1 rad18 strain growth inhibition, stronger effect = higher value; at 50.0 µM unless noted. The method in brief: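 Compound-treated yeast growth, normalised to vehicle controls. Strain bears defined DNA repair mutations.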

The structures appear in SMILES notation. Values joined by “and” are separate entries in the source; they are usually repeats but may differ in a detail not shown here. Identical values can stand only once. About 79,000 compounds went through this panel and 15% of them were active in at least one assay; those are over-represented in the sample as a whole. Values without a mark were called inactive. Active and inactive are the calls of the source. No stated cut-off is given here; in the data, active means growth inhibition above about 70%; inactive means the rest.

With `C#CCOc1ccc(C)cc1`, the growth inhibition in assay [1] is -0.55%; in assay [2], 5.35%; in assay [3], -7.05%; in assay [4], 9.25%; in assay [5], 2.55%; in assay [6], -10.1%.

Regarding `CC(C)CCCC(C)C1CCC2C3CC4OC45CC(O)CCC5(C)C3CCC12C` (stereo not given), the growth inhibition in assay [1] was 42.4%; in assay [2], 18.1%; in assay [3], 47.7%; in assay [4], 7.3%; in assay [5] it was -1.1%; in assay [6], 29.4%.

In the case of `CN1C(=O)N(C2CCCCC2)C(=O)C(C)(CN2CCCCC2)C1=O` (stereo not given), the growth inhibition in assay [1] was 12.7%; in assay [2] it was 14.1%; in assay [3], 12.2%; in assay [4], 17.6%; in assay [5], -5.25%; in assay [6], 12.2%.

Regarding `Cc1[nH]c(=O)cc2c1[nH]c1ccccc12`, the growth inhibition is -0.4% in assay [1]; -6.7% in assay [2]; -0.15% in assay [3]; -44.2% in assay [4]; 1.3% in assay [5]; -1.05% in assay [6].

As for `Oc1ccc(-c2nc(-c3cccnc3)c(-c3ccc(F)cc3)[nH]2)cc1`, the growth inhibition in assay [1] is 5.2%; in assay [2] it was -13.7%; in assay [3], 12.8%; in assay [4] it was 8.55%; in assay [5], 12.5%; in assay [6], 57.8%.

Turning to `O=C1c2ccccc2C(=O)N1c1ccc(OCCN2CCCCC2)cc1`, the growth inhibition in assay [1] is 11.8%; in assay [2] it was -1.7%; in assay [3], 7.45%; in assay [4], 37.5%; in assay [5], -2.05%; in assay [6] it was 18.4%.

With `Nc1cccc(S(=O)(=O)NNc2cc(Cl)ccc2Cl)c1`, the growth inhibition is 98.7% (active) in assay [1]; 98.6% (active) in assay [2]; 98.8% (active) in assay [3]; 98.8% (active) in assay [4]; 98.3% (active) in assay [5]; 99% (active) in assay [6].

Turning to `CC(C(=O)O)N1C(=O)CNC1=O` (stereo not given), the growth inhibition in assay [1] is -1.85%; in assay [2], -4.05%; in assay [3] it was 1.15%; in assay [4], -37.6%; in assay [5], 1.25%; in assay [6], -12.8%.

As for `COc1ccc(NS(=O)(=O)c2ccc(NC(CNC(C)S(=O)(=O)O)S(=O)(=O)O)cc2)cc1` (stereo not given), the growth inhibition in assay [1] was 18.1%; in assay [2], 5.75%; in assay [3] it was 29.3%; in assay [4], 52.5%; in assay [5], -0.85%; in assay [6], 36.5%.

Regarding `Cc1cc(C)c2c(=O)n(-c3ccccc3C)c(=S)n(-c3ccccc3C)c2n1`, the growth inhibition in assay [1] is 31.4%; in assay [2] it was 8.35%; in assay [3] it was 2.25%; in assay [4], 1.95%; in assay [5], -4.1%; in assay [6] it was 24.7%.

Turning to `CC1CC(=O)Nc2nc3ccccc3n21` (stereo not given), the growth inhibition is 7.15% in assay [1]; 6.65% in assay [2]; -25.2% in assay [3]; -44.9% in assay [4]; -21.8% in assay [5]; -28.8% in assay [6].

For the molecule `CN(C)N=Nc1ccc(/C=C/C(=O)O)cc1`, the growth inhibition is 15.2% in assay [1]; 4.8% in assay [2]; 11.4% in assay [3]; 1.65% in assay [4]; 8.55% in assay [5]; -4.95% in assay [6].

On to `C/C(CC(C)C)=N/O`, for which the growth inhibition is 3.75% and -12.1% in assay [1]; -3.25% and -4.35% in assay [2]; -17.5% and -5.85% in assay [3]; -23.2% and -20.5% in assay [4]; -0.4% and 3% in assay [5]; 11.8% and 9.05% in assay [6].

With `O=C(c1ccccc1)c1ccc(O)cc1`, the growth inhibition was 3.5% in assay [1]; 3.05% in assay [2]; 21.4% in assay [3]; 13.9% in assay [4]; -1.75% in assay [5]; 24.9% in assay [6].

With `C=CCCCC12CCCc3cccc(c31)NC2=O` (stereo not given), the growth inhibition in assay [1] is 48.7%; in assay [2], 17.4%; in assay [3] it was 24.8%; in assay [4], 48%; in assay [5] it was 46.5%; in assay [6], 34.6%.

For `CNC(=O)C(C)NC(=O)C(Cc1ccccc1)NC(=O)c1ccccc1` (stereo not given), the growth inhibition in assay [1] was -33%; in assay [2], -52.7%; in assay [3] it was -6.45%; in assay [4], 15.4%; in assay [5], 5.2%; in assay [6] it was -11.7%.

`CCCCOC(=O)COc1c(Cl)ccc(Cl)c1Cl`: the growth inhibition in assay [1] was 6.95%; in assay [2], -0.75%; in assay [3] it was 7%; in assay [4] it was -3.5%; in assay [5], 11.3%; in assay [6], 6.7%.

For the molecule `O=C(O)C1C2CC=CCC21` (stereo not given), the growth inhibition was 13.4% in assay [1]; 4.5% in assay [2]; 11.8% in assay [3]; 8.85% in assay [4]; 12.2% in assay [5]; 16.6% in assay [6].

In the case of `CC1C(C)(C)C23CC12C1(OCCO1)C3Br` (stereo not given), the growth inhibition is -11.4% in assay [1]; -4.4% in assay [2]; -6.6% in assay [3]; 14.6% in assay [4]; 10.8% in assay [5]; 25.4% in assay [6].

Regarding `Cc1c(C(=O)CC(=O)C(=O)Nc2ccc(Cl)c(Cl)c2)[n+](=O)c2ccccc2n1[O-]`, the growth inhibition in assay [1] was 12.6%; in assay [2], 16.9%; in assay [3], -16.1%; in assay [4], 34.5%; in assay [5] it was 19.4%; in assay [6] it was 20.2%.

Source of the values: PubChem BioAssay (NCI).
